Laboratory results: PubChem BioAssay (NCI)
“And” between values parts separate entries of the source, which are not always exact repeats. Equal entries are not always repeated. Compounds without any hit were thinned out: in the full panel of roughly 83,000, 20% have a hit.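 The test compound was applied at a single concentration to cells in 96-well plates for 48 hours, and percent growth was recorded.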 The source made the active and inactive calls.

What follows are molecules tested on HOP-62 NSCLC (assay: NCI-60 one-dose screen, 48 h (100 = growth as untreated, 0 = no growth, -100 = all killed)). Settings: 10 µM.
Method: Growth inhibition of the HOP-62 human Non-Small Cell Lung tumor cell line is measured as a screen for anti-cancer activity. Cells are grown in 96 well plates and exposed to the test compound for 48 hours. Compounds are tested at a single concentration, which is 10^-5 M for most compounds. The reported endpoint is percent growth (GI% or GIPRCNT), where numbers from 0 - 100% represent growth inhibition, and numbers from -100% - 0 represent cell death. For example, a value of 40 represents 60% growth inhibition. A value of 0 means no net growth occurred over the course of the experiment. A value of -40 indicates 40% of cells at the beginning of the experiment died by the end of the experiment. A value of -100 means all cells are dead at the end of the experiment.
NCI-60 Human Tumor Cell Lines Screen was performed using the standard one-dose NCI protocol, which is described in more detail at https://dtp.cancer.gov/discovery_development/nci-60/default.htm.
Compounds with GIPRCNT values below 10 were considered active. Activity score was based on GIPRCNT using the following formula: […]
Score is 0 for GIPRCNT values of 100 or above, 50 for GIPRCNT values of 0, and 100 for GIPRCNT values of -100.

Question: With O=c1ccn2c(n1)OC1CC2OC1COC(c1ccccc1)(c1ccccc1)c1ccccc1 (stereo not given) as the molecule, how does the growth read?
Answer: 99.6% (inactive)

Same assay, conditions: 10 µM unless noted

Question: COc1cc(C2c3cc4c(cc3C(OC(=O)C[n+]3ccccc3)C3COC(=O)C23)OCO4)cc(OC)c1OC (stereo not given) was tested. Which growth did it give?
Answer: 19.3% (inactive)

Question: How did the growth turn out when CCCCCc1cc[n+](CC(=O)c2ccccc2)cc1 was run?
Answer: 90.5% (inactive) and 108% (inactive)

Question: CCOC(=O)CN1CCC(C(=O)OCC)CC1 was tested. Which growth did it give?
Answer: 98.9% (inactive)

Question: How did the growth turn out when O=C(O)c1ccc2c3ccc(C(=O)O)c4c(C(=O)O)ccc(c5ccc(C(=O)O)c1c25)c43 was run?
Answer: 92.4% (inactive)

Question: CCN(CC)C(=S)SCCO was tested. Which growth did it give?
Answer: 104% (inactive)

Question: With Cc1cc(O)c(C(C)C)cc1N=O as the molecule, how does the growth read?
Answer: 103% (inactive) and 99.4% (inactive)

Question: For COC(=O)c1nc(N)nc(C(=O)OC)c1C(=O)c1ccc(F)cc1, which growth is on record?
Answer: 113% (inactive)

Question: With CCC/C(=N/NC(N)=O)c1ccco1 as the molecule, how does the growth read?
Answer: 79.7% (inactive)

Question: Which growth does the source give for CC(=O)c1cccc(OC(=O)c2ccccc2)c1 here?
Answer: 104% (inactive)

Question: Which growth does the source give for Nc1nc(-c2ccccn2)cc(-c2cc(-c3ccccn3)nc(N)n2)n1 here?
Answer: 119% (inactive)

Question: How did the growth turn out when O=C(O)c1c2c(nc3ccccc13)Cc1ccccc1-2 was run?
Answer: 118% (inactive) and 88.9% (inactive)

Question: Which growth does the source give for O=C(N=C1C(=O)C2(CCCCC2)C2(N=C(c3ccccc3)OC2=O)C12CCCCC2)c1ccccc1 (stereo not given) here?
Answer: 96.8% (inactive)

Question: Which growth does the source give for COc1ccc2nccc(Cl)c2c1 here?
Answer: 98.4% (inactive)

Question: CCN(CC)C(CC(=O)c1ccccc1)C(=O)c1ccccc1 (stereo not given) was tested. Which growth did it give?
Answer: 116% (inactive)

Question: Which growth does the source give for O=C(c1ccccc1)C1(Br)CCCCC1 here?
Answer: 96% (inactive)

Question: With CCNCc1ccccc1 as the molecule, how does the growth read?
Answer: 102% (inactive)

Question: With COc1ccc2oc3c(ccc[n+]3C)c(=O)c2c1 as the molecule, how does the growth read?
Answer: 80.5% (inactive)

Question: CC1(CO)CCCC1NCCNC1CCCC1(C)CO (stereo not given) was tested. Which growth did it give?
Answer: 109% (inactive) and 100% (inactive)

Question: With Cc1c(Cl)cc(Cl)c(N)c1Cl as the molecule, how does the growth read?
Answer: 107% (inactive)

Question: With CCCCC/C(C)=N\NC(N)=S as the molecule, how does the growth read?
Answer: 89.8% (inactive)

Question: C/C=C/C(=O)OCCCCCCCCCCCC was tested. Which growth did it give?
Answer: 102% (inactive)

Question: Which growth does the source give for CN(C)c1ccc(C(=N)c2ccc(N(C)C)cc2)cc1 here?
Answer: 26.3% (inactive) and 37.2% (inactive)

Question: How did the growth turn out when COC(=O)c1nc(=S)[nH]c(C(=O)OC)c1C(=O)c1ccccc1 was run?
Answer: 113% (inactive)

Question: NCCCCCC(=O)O was tested. Which growth did it give?
Answer: 99.7% (inactive) and 105% (inactive) and 97.7% (inactive)

Question: Cc1cc2nc3ccc(=[N+](C)C)cc-3sc2cc1N was tested. Which growth did it give?
Answer: 0.425% (active) and 42.7% (inactive)

Question: For Cc1cnc(N)s1, which growth is on record?
Answer: 78.3% (inactive)

Question: N#CC1c2ccccc2C=CN1C(=O)c1ccccc1 (stereo not given) was tested. Which growth did it give?
Answer: 126% (inactive) and 101% (inactive)

Question: Which growth does the source give for CCOC(=O)C1=C(C)NC(C)=C(C(=O)OCC)C1 here?
Answer: 117% (inactive) and 91.3% (inactive)

Question: Which growth does the source give for Cc1cc(-c2ccc(N=Nc3c(C)nn(-c4ccc(S(=O)(=O)O)cc4)c3O)c(C)c2)ccc1N=Nc1ccc(O)c(C(=O)O)c1 here?
Answer: 87.7% (inactive)

Question: Which growth does the source give for O=C1Cc2ccccc2C(=O)N1 here?
Answer: 84.6% (inactive)

Question: CS(=O)(=O)c1nsc(N)n1 was tested. Which growth did it give?
Answer: 89.5% (inactive)

Question: How did the growth turn out when CC(=O)Nc1cscc1NC(C)=O was run?
Answer: 98.2% (inactive)

Question: For Cn1c(N)c(N=O)c(=O)n(C)c1=O, which growth is on record?
Answer: 101% (inactive) and 108% (inactive)

Question: For CC(=O)Oc1cc(C)c(OC(C)=O)c(C)c1C, which growth is on record?
Answer: 102% (inactive)

Question: Which growth does the source give for COc1ccc([N+](=O)[O-])cc1OC here?
Answer: 98.2% (inactive) and 109% (inactive)

Question: O=c1[nH]nnc2cc(Cl)ccc12 was tested. Which growth did it give?
Answer: 105% (inactive) and 89.1% (inactive)

Question: Which growth does the source give for CCOP(C)(=O)/C(Cc1ccc(OC)c(OC)c1)=N\O (stereo not given) here?
Answer: 98.7% (inactive)

Question: For COc1ccc(CCO)cc1, which growth is on record?
Answer: 96.2% (inactive)

Same assay, conditions: 100 µM

Question: O=c1ccn2c(n1)OC1CC2OC1COC(c1ccccc1)(c1ccccc1)c1ccccc1 (stereo not given) was tested. Which growth did it give?
Answer: 96.3% (inactive)
